Measured values as given in PubChem BioAssay AID2717 (Broad Institute, 2010).
Among all 300,000 compounds or so, about 3,200 (1.1%) were called active. Rule as the data show it: active = inhibition above about 75%; inconclusive = no clear call, values can overlap the other calls; inactive = below that; tested in HMLE shEcad cells. The full list was thinned out, with actives kept by preference.

Assay: growth suppression of cancer stem-like cells – cell-based, luminescence, primary screen (AID 2717)
Conditions: cancer stem cell-like cells viability, at 7.5 µM, hits give high values

Structure (SMILES)	inhibition
O=C1COc2ccc(C(=O)COC(=O)CCOc3ccccc3)cc2N1	0.0702% (inactive)
O=C(O)c1ccc(NC(=O)c2ccc(COc3ccc(Cl)cc3)o2)cc1	-2.6% (inactive)
Cc1cccc(-n2ncc(Cl)c(Cl)c2=O)c1	138% (active)
COc1ccc(-c2n[nH]c(C)c2-c2ccccc2OC)c(O)c1	2.11% (inactive)
CC(=O)N(C1=C(Cl)C(=O)c2ccccc2C1=O)c1ccc(C(=O)O)cc1	102% (active)
CCN(C(=O)COC(=O)CCC(=O)c1cccs1)C1CCCCC1	-3.12% (inactive)
CC(C)(c1ccccc1)c1ccc(OCCN2CCCC2)cc1	91.2% (active)
Clc1ccc(CN2CCN(/N=C/c3cccnc3)CC2)cc1	3.75% (inactive)
COc1cc2c(cc1O)[C@H](Cc1ccc(Oc3cc(C[C@@H]4NCCc5cc(OC)c(O)cc54)ccc3O)cc1)NCC2	9.97% (inactive)
Cc1cccc(C)c1Nc1nnc(SCC(=O)NCCCN2CCCC2=O)s1	-7.62% (inactive)
CCN(CC)S(=O)(=O)c1ccc(N2CCCC2)c(NC(=O)c2ccc([N+](=O)[O-])o2)c1	27.4% (inactive)
O=C(Nc1cccc(S(=O)(=O)N2CCCCC2)c1)c1cncc(Br)c1	-3.28% (inactive)
Cc1ccc(-n2[nH]c(C)c(/C=N/NC(=O)c3cccc([N+](=O)[O-])c3)c2=O)cc1C	104% (active)
c1ccc(-c2ccccc2OCCN2CCCCC2)cc1	0.336% (inactive)
CCCCCCSc1ccc(-c2nc3ccc(Cl)cn3c2NCc2ccccc2)cc1	61.1% (inactive)
O=C(O)CC1=C(Nc2ccccc2)C(=O)N(c2ccccc2)C1c1ccc(Cl)cc1 (centres undefined)	9.27% (inactive)
COc1cccc(CNc2nc3nc4c(c(=O)n3[nH]2)CCC4)c1	-11.3% (inactive)
O=C(Cc1cccc2ccccc12)NNC(=O)Nc1ccc(Cl)cc1	8.44% (inactive)
CCn1nccc1C(=O)Nc1ccc(Cl)c(Cl)c1	6.24% (inactive)
Cn1cccc1C(=O)OCC(=O)NCCc1ccccc1	6.32% (inactive)
CCC1(C)NC(=O)N(CC(=O)N2CCN(c3cccc(Cl)c3)CC2)C1=O (centres undefined)	3.29% (inactive)
O=S(=O)(Nc1ccc(O)c2ccccc12)c1ccc(OC(F)(F)F)cc1	106% (active)
COc1ccc(C2CC(c3cccs3)=NN2c2ccccc2)cc1 (centres undefined)	4.92% (inactive)
O=C(COC(=O)c1ccc(O)cc1O)c1ccc2c(c1)OCCO2	8.44% (inactive)
